Screens as filed in PubChem.
KB-V1 cytotox = KB-V1 MDR subline cytotoxicity; 400,000 compounds, 3.4% hits; KB-V1 MDR cells viability, CellTiter-Glo, 72 h; Potency, µM (doses to about 46.1 µM), most hits filed as cytotoxic; further: nearly all actives have a fitted effect of over 60% in size
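Luminescent ATP read-out (CellTiter-Glo, 10 min) measures survival of drug-selected KB-V1 MDR cells after 72 h, 37 degrees C compound exposure. Medium: phenol-red-free DMEM, 10% FBS. Values from fitted concentration-response curves.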
HT1080NT lethal = kills 2HG-producing HT-1080-NT fibrosarcoma cells. 360,000 compounds, 1.6% hits. Potency, µM (highest dose often 46.1 µM), without a hit: at the top dose activity, negative = less viability, usual class: cytotoxic. AID 686970. HT-1080-NT fibrosarcoma viability, CellTiter-Glo ATP luminescence, 48 h;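 further: NT is the 2HG producing partner of a matched IDH1 knockdown line; 0% = DMSO-treated cells and -100% = media-only wells without cells; nearly all actives have a fitted effect of over 55% in size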
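750 cells/well, RPMI + 5% FBS; 2 h settle, compound pin-transfer, 48 h at 37 degrees C. CellTiter-Glo 10 min RT, luminescence. Normalized to DMSO and media-only wells.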
KB-3-1 tox = KB-3-1 parental cell cytotoxicity. Potency, µM (titrated, usually from 46.1 µM), most hits filed as cytotoxic. 400,000 compounds, 1.4% hits. KB-3-1 viability, CellTiter-Glo ATP luminescence, 72 h. AID 1347075; further: nearly all actives have a fitted effect of over 60% in size
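72 h, 37 °C compound treatment of KB-3-1 parental cells; CellTiter-Glo added, 10 min, luminescence read. Data corrected against DMSO-only plates and normalized before curve fitting.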
HT1080 IDH1KD tx = toxicity to HT-1080 IDH1 knockdown cells (counter line); Potency, µM (top dose mostly 46.1 µM), inactives show top-dose activity, negative = toxicity, usual class: cytotoxic; 360,000 compounds, 2% hits; HT-1080 IDH1 knockdown viability, ATP luminescence, 48 h;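 further: 0% = DMSO wells and -100% = cell-free medium wells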
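Luminescent ATP read-out (CellTiter-Glo, 10 min at room temperature) after 48 h compound exposure at 37 °C gave viability of IDH1-knockdown HT-1080 cells. Activity was normalised to DMSO and cell-free wells, then fitted as concentration-response curves.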
TDP1 cell noCPT = qHTS for Inhibitors of human tyrosyl-DNA phosphodiesterase 1 (TDP1): qHTS in cells in absence of CPT | DT40 Tdp1-/- hTDP1 cells, no CPT, ATP luminescence, 48 h | Potency, µM (titrated, usually from 46.2 µM), for the others: at the highest dose activity change, negative = growth inhibition, actives largely listed as inhibitors | 420,000 compounds, 15% hits; further: nearly all actives have a fitted effect of over 55% in size
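Growth kinetics read by CellTiter-Glo luminescence after ≥48 hr at 37 °C. Cells: DT40 Tdp1-/- stably carrying human TDP1, 400 per well, compound exposure in the absence of CPT (DMSO vehicle).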
DT40 TDP1 CPT = DT40-hTDP1 cell growth loss with CPT | chicken DT40 Tdp1-/-;hTDP1 cells + 20 nM CPT, ATP luminescence, 48 h | 420,000 compounds, 12% hits | Potency, µM (titrated, usually from 46.2 µM), for the others: top-dose activity change, negative = growth inhibition, actives largely listed as inhibitors | AID 686979; further: nearly all actives have a fitted effect of over 55% in size
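Cell growth measured by CellTiter-Glo luminescence after a minimum 48 h, 37 C compound exposure with 20 nM CPT in Tdp1-knockout DT40 cells stably expressing hTDP1, seeded 400/well; qHTS titration format.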
* hit, by the source's call; i = inactive; ? = inconclusive; · = not tested or not shown; [ ] = another dose, or the depositor's remark. Compounds with a hit are over-represented: about 19% of the library has one in this group of screens. The call rests on the fitted dose curve; in most records, active means well fitted curve in the direction sought with a large enough effect; inconclusive means small, poorly fitted or top-dose-only effect, or another doubt; inactive means no such curve, though single readings can be large; an effect the other way counts as inactive or inconclusive. Unless noted, on the % scale 0 is the no-effect control and ±100 the full control effect; potency means the concentration at half of the fitted maximal effect.

SMILES | KB-V1 cytotox | HT1080NT lethal | KB-3-1 tox | HT1080 IDH1KD tx | TDP1 cell noCPT | DT40 TDP1 CPT
O=C(NCCc1nnc2n1CCN(Cc1ccc(F)cc1)CC2)c1ccc(F)cc1 | · | · | · | · | -5.2% | 9.7%
COc1ccc(C(=O)/C=C2\C(=O)Nc3ccc(Br)cc32)cc1 | ? | ? | ? | ? | 18.4µM* | 2.91µM*
O=C(Cc1cccs1)OCC(=O)c1ccco1 | i | -2.4% | i | 9.8% | -15.6% | -14.2%
Cc1ccc(CNC(=O)Cn2ccn(-c3cccc(Cl)c3)c(=O)c2=O)cc1 | · | · | · | · | -28.7% | -28.0%
O=C(O)c1cccc(NC(=O)c2ccccc2)c1 | ? | -11.1% | i | -9.6% | 3.0% | -18.2%
N/C(Cc1ccc([N+](=O)[O-])cc1)=N\OC(=O)c1ccc2ccccc2c1 | i | 18.4µM* | i | ? | ? | 9.2µM*
CCc1ccc(C2CC(=O)N(c3ccc(F)cc3)C3=C2C(=O)OC3)cc1 (stereo not drawn) | ? | 5.0% | ? | 1.7% | 15.6% | -6.9%
O=C(NCc1ccco1)c1cccc(NC(=O)c2ccco2)c1 | i | ? | 7.31µM* | -16.3% | -26.0% | -29.0%
COc1ccc(CNC(=O)C2Cc3c(-c4cccc(F)c4)ccnc3O2)cc1OC (stereo not drawn) | i | ? | i | 3.7% | ? | 8.2µM*
O=C(CN1C(=O)C(=O)N(C2CCCC2)C1=O)Nc1ccc(F)cc1F | i | 10.4% | i | 5.7% | -2.1% | -0.2%
CC(=O)N1CCc2c(sc(NC(=O)c3ccc(S(=O)(=O)N(C)C)cc3)c2C#N)C1 | i | 2.7% | i | 10.4% | 1.4% | 22.5%
Cc1cc(C)c(S(=O)(=O)Nc2nnc(C(C)C)s2)c(C)c1 | i | 1.0% | i | 0.3% | -17.7% | 0.4%
CN(CCOc1ccc(Cl)cc1)c1ccc(S(=O)(=O)N2CCCCC2)cn1 | i | 4.2% | i | -12.1% | 23.1µM* | 18.4µM*
CCOc1ccc(NC(=O)c2cnn(-c3ccc(C)c(C)c3)c2C2CCN(C(=O)OC(C)(C)C)CC2)cc1 | i | · | i | · | 16.4µM* | 16.4µM*
CCC(C)CCN1C(Nc2ccccc2)=NC[C@@H]1C (stereo partly drawn) | ? | 0.3% | i | 8.0% | 11.6µM* | ?
Nc1c(C(=O)Nc2ccccc2Cl)nnn1-c1ccc2c(c1)OCCO2 | i | -10.7% | i | -20.7% | ? | ?
CCc1cccc(CC)c1N(COC)C(=O)Cn1c(CO)nc2ccccc21 | i | 3.6% | i | 9.3% | ? | ?
O=C(NNC(=O)c1ccc(Cn2cccn2)o1)NC12CC3CC(CC(C3)C1)C2 | i | 0.0% | i | 0.2% | 4.4% | 6.5%
O=C(Nc1ccccc1OCc1ccccc1)c1ccccc1Br | ? | 0.0% | i | -3.5% | -7.0% | -2.9%
CC1=NN(C(N)=S)C(=O)C1N=Nc1ccccc1C (stereo not drawn) | ? | -3.4% | i | -1.1% | 1.64µM* | 1.64µM*
CC(C)C[C@@H]1O[C@H](CCc2ccccc2)Cc2[nH]c(=S)[nH]c(=O)c21 | i | ? | i | ? | ? | ?
C=CCSc1nnc(NC(=O)CSc2nc3ccccc3[nH]2)s1 | i | -14.7% | i | -13.4% | -18.7% | -27.7%
CC1Cc2cc(S(=O)(=O)N3CCN(c4ccccc4F)CC3)ccc2N1C(=O)C1CCC1 (stereo not drawn) | i | · | i | · | -13.4% | ?
CN(CC(=O)Nc1cc(S(=O)(=O)N2CCCC2)ccc1Cl)Cc1ccc2c(c1)OCO2 | i | -20.0% | ? | -14.8% | ? | -96.6%
O=C(Nc1cccnc1)c1ccc(-c2ccccc2)cc1 | i | -3.5% | i | -0.2% | ? | -11.2%
SMILES | KB-V1 cytotox | HT1080NT lethal | KB-3-1 tox | HT1080 IDH1KD tx | TDP1 cell noCPT | DT40 TDP1 CPT
Cc1ccc(S(=O)(=O)Nc2ccc3c(c2)n(C)c(=O)n3C)c(C)c1 | i | -0.7% | i | -0.4% | 20.6µM* | ?
Oc1ccc2ccccc2c1N=Nc1ccccc1F | i | 8.9% | i | 4.7% | ? | 2.9%
COc1ccc(-c2cc(-c3ccc(OC)c(OC)c3)n[nH]2)c(O)c1 | 2.59µM* | -4.7% | ? | ? | 20.6µM* | 25.9µM*
C/C(CCc1oc2c(Br)cc(Br)cc2c1-c1ccc(C)o1)=N\O | i | -17.7% | i | -28.6% | 18.4µM* | 16.4µM*
COc1ccc(C(=O)N2CCN(C(=O)COc3ccccc3)CC2)cc1OC | i | · | i | · | · | ·
COc1cccc(C(CNc2ccc(S(=O)(=O)N3CCN(C)CC3)cc2[N+](=O)[O-])N(C)C)c1 (stereo not drawn) | ? | -8.2% | i | -13.9% | ? | 23.1µM*
CCSc1oc(-c2ccccc2)nc1S(=O)(=O)c1ccccc1 | i | -3.2% | i | 2.4% | -15.0% | -28.5%
Cc1ccc(S(=O)(=O)N2CCC(=O)N(C(COCc3ccc(C(F)(F)F)cc3)C(C)C)CC2)cc1 (stereo not drawn) | ? | -1.1% | ? | -21.0% | 11.6µM* | 16.4µM*
Cc1ccc(S(=O)(=O)N[C@H](CNCc2ccccc2)C(C)C)cc1 | ? | -2.7% | i | 1.1% | ? | ?
Cc1cccc(CN2C(=O)c3ccccc3Sc3ccc(C(=O)NCCN4CCOCC4)cc32)c1 | ? | ? | i | -29.4% | ? | -0.5%
COC(=O)c1cc2ccc(OC)cc2c2cc(OC)c(OC)cc12 | i | -14.3% | i | -13.8% | ? | ?
Cc1ccc(NC(=O)Cn2c(O)c(N=NS(=O)(=O)c3ccc(C)cc3)c3ccccc32)cc1 | ? | -0.7% | i | -4.5% | 14.6µM* | ?
Cc1cccc(-c2noc(CN(C(=O)COc3ccc(C(C)C)cc3)C(C)C)n2)c1 | i | · | i | · | 16.4µM* | ?
Cc1ccc2cc(CN(CCN3CCOCC3)C(=O)NCc3ccccc3)c(=O)[nH]c2c1C | i | -4.1% | i | -13.8% | ? | ?
CCn1c(-c2ccccc2F)nc2cc(NC(C)=O)cc(C(=O)NC(c3ccccn3)C(F)(F)F)c21 (stereo not drawn) | · | · | · | · | ? | -4.0%[9.04 µM]
COc1cc(CCC(=O)Nc2ccc(C)c(S(=O)(=O)N(C)C)c2)cc(OC)c1OC | ? | -3.2% | i | ? | 20.6µM* | 14.6µM*
O=C1c2cc([N+](=O)[O-])cc3cc([N+](=O)[O-])cc(c23)C(=O)N1c1ccccn1 | i | -3.0% | i | -14.6% | 18.4µM* | 20.6µM*
COc1cc(C(=O)NCC(c2ccc3c(c2)OCO3)N2CCOCC2)cc(OC)c1OC (stereo not drawn) | · | · | · | · | ? | 11.6µM*
